Source: PubChem
Pf Dd2 growth: blocks in vitro growth of P. falciparum Dd2; Potency, µM (doses to about 28.9 µM), inactives show at the top dose activity, negative = inhibition, usual class: inhibitors; P. falciparum Dd2 growth, SYBR Green, 72 h; 120,000 tested, 4.3% active; active means well fitted inhibition curve with a large enough effect;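 further: plate controls were DMSO vehicle for no effect and reference drug for full effect; nearly all actives have a fitted effect of over 65% in size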
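Infected erythrocytes (Dd2, 0.3% parasitemia, 2.5% hematocrit final) are added to compound in RPMI-1640/Albumax II medium, grown 72 h at 37C in low oxygen, then lysed with saponin/Triton-X containing SYBR Green and read by fluorescence.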
* hit, by the source's call; i = inactive; [ ] = another dose, or the depositor's remark. This excerpt belongs to a sample that is enriched for hits. Potency means the concentration at half of the fitted maximal effect.

SMILES	Pf Dd2 growth
CCCCc1nn(CC(=O)NC(CC)c2cccc(C)n2)c(=O)n1CC (configuration not stated)	-15%
CC(C)C[C@@H]1N[C@H](C(=O)N2CCOCC2)Cc2cn(CC3CC3)c3cccc1c23	-21%[44.1 µM]
Cc1noc(C)c1Cc1ccc(C(=O)N2CCCCCCNC(=O)CC2)o1	i
CCCNC(=O)c1c(NC(=O)c2ccc(C)cc2)sc2c1CCCCC2	-2%
CCc1ccc(CNC(=O)c2cc3n(n2)CC(c2ccc4c(c2)OCO4)OC3)cc1 (configuration not stated)	i
COc1ccc(S(=O)(=O)N2C[C@@H]3C[C@H](C2)c2ccc(NS(=O)(=O)c4cccs4)c(=O)n2C3)cc1	3%
Cc1nn2c(c1-c1ccccc1Oc1ccccc1)N(Cc1ccccc1O)CCC2	0.56µM*
Cc1ccc(OCC(=O)N2CCC3(CC2)N(CC2CC2)C(=O)CS3=O)cc1 (configuration not stated)	-15%
O=C([C@@H]1C[C@H](Oc2cccnc2)CN1C(=O)c1ccccn1)N1CCCC1	11%
CN1C[C@@H](NC(=O)Nc2ccc(F)cc2)C[C@H]1c1nc(-c2ccccn2)no1	-14%[44.1 µM]
Cn1nnnc1SCCCNCc1cccc(OCc2ccccc2Cl)c1	10µM*
NC(=O)N1CCCC(C(=O)NCCS(=O)(=O)c2ccc(F)cc2)C1 (configuration not stated)	25%
C[C@]1(CO)[C@H]2Cc3sc(NC(=O)c4ccc(F)cc4)nc3[C@@H](CC(=O)N3CCOCC3)[C@]2(C)CC[C@H]1O	10µM*
O=C(Nc1ccc(F)cc1)c1csc2c1CCCCC2	-7%
COc1ccc(C(=O)N2CCc3ccc(C(=O)NCc4ccncc4)cc32)cc1	i
CC(C)NC(=O)N1CCC2(CC1)CN(Cc1ccncc1)Cc1ccccc1O2	2%
CS(=O)(=O)CCc1nc(-c2ccco2)nn1-c1cccc(F)c1	23%
CCOC(=O)c1ccc2ncc(C(=O)OCC)c(Nc3ccc(C)c(Br)c3)c2c1	i
CC(C)(C)OC(=O)N1CC(c2ccccc2)C1	i
O=C(NCc1ccc2c(c1)CCN2C(=O)c1ccc(Cl)cc1)c1ccco1	35%
COc1ccc(Nc2nc3c(S(=O)(=O)c4ccc(C)cc4)nnn3c3ccsc23)cc1Cl	i
O=C(Nc1ccc2oc(-c3cccc4c(Br)cccc34)nc2c1)c1cccc(Cl)c1	i
CCOc1ccc(-c2cc3nc(C4CCN(C(=O)OC(C)(C)C)CC4)c(C(=O)Nc4ccc(C)c(F)c4)cn3n2)cc1	7.1µM*
CC(C)c1noc(C2CCCN(Cc3cccnc3)CCC(=O)NCC2)n1 (configuration not stated)	0%
Cc1cccc(N2C(=O)CSC23C(=O)N(CC(=O)NCc2ccccc2Cl)c2ccccc23)c1 (configuration not stated)	10µM*
SMILES	Pf Dd2 growth
COc1ccc(-c2noc(N3CCC(C(=O)N(C)c4cc(Cl)ccc4OC)CC3)n2)cc1	10µM*
COC[C@@H]1CN(C(=O)CC2=CCCCC2)C[C@H]1c1ccccn1	i
CCOC(=O)c1ccc(NC(=O)CC2Nc3ccccc3NC2=O)cc1 (configuration not stated)	13µM*
CC(C)NC(=O)N1Cc2ccccc2OC2(CCN(C(=O)c3ccc4[nH]ccc4c3)CC2)C1	10µM*
O=C(CN1C(=O)C(c2ccccc2)=NC12CCCCC2)NC1CCCC1	-20%
O=C(c1ccccc1)N1CCC(c2nnc3n2C(C(=O)N2CCOCC2)CC3)CC1 (configuration not stated)	9%
Cc1nnc(N2CCN(C(=O)NCCC(C)C)CC2)c2nn(-c3ccc(Cl)cc3)c(C)c12	1%
CCc1nc2c(c(-c3ccc(O)cc3)n1)CCN(C(=O)c1ccc(F)cc1)CC2	i
Cc1cc(N2CCN(Cc3cc4n(n3)CCNC4)CC2)n2ncnc2n1	9%
CCOCC(=O)N1CCC(O)(c2ccccc2)[C@H](N2CCCC2)C1 (some centres not stated)	i[5.79 µM]
COCc1cc(=O)n(CC(=O)Nc2cc(Cl)ccc2C)c(N2CCOCC2)n1	20%
CC(C)CN1CC2(CCN(C(=O)Cc3c[nH]c(=O)n(C)c3=O)CC2)CC1=O	11%
CCC(=O)N1CCc2sc(C(=O)NCc3ccc(C)cc3)cc2C1	i
CN1CC(=O)N(c2ccccc2)Cc2c(NCc3ccc(F)cc3)ncnc21	-15%
CCC(=O)N1CCC(Cc2noc(C3CCOCC3)n2)C1 (configuration not stated)	109%
Cc1ccc(-c2ccc3nnc(CNC(=O)C4(c5ccccc5)CC4)n3n2)cc1	i
c1cn(-c2ccc3ncsc3c2)c(-c2cc3n(n2)CCCNC3)n1	0%
O=C(Cn1nc2n(c1=O)CCCCC2)Nc1ccc(Br)cc1	14%
O=C(c1cccnc1)N1CCCC2(C1)C(=NC1CCCC1)NC(=O)N2c1cc(F)cc(F)c1 (configuration not stated)	-17%
CCCCNC(=O)Cc1csc2nc(C)c(-c3cc(C)n(-c4cccc(C)c4)n3)c(=O)n12	i
CC(=O)N1CC2(CCN(Cc3cncn3C3CC3)CC2)CC1C(=O)O (configuration not stated)	-2%
Cc1cccc(S(=O)(=O)c2cn(C)c3cc(N4CCCCCC4)c(F)cc3c2=O)c1	i
COc1ccc(NC(=O)NC[C@H]2O[C@@H]3C[C@@H](CC(=O)NCc4cnn(C)c4)O[C@@H]3[C@@H]2O)cc1	i
O=C(N[C@H]1CCN2C(=O)c3cc(-c4ccccc4)ccc3NC(=O)[C@H]12)c1cnccn1	11µM*
COc1ccccc1CN1C(=O)O[C@@H]2CN(C(=O)NC3CCCCC3)C[C@@H]21	-2%
SMILES	Pf Dd2 growth
C[C@@]1(O)CCN(C(=O)c2ccc(C(=O)N3CCOCC3)cc2)C[C@@H]1O	28%
Cc1[nH]c2ccccc2c1CN1CCc2nc(N3CCOCC3)[nH]c(=O)c2CC1	i[5.79 µM]
COc1ccccc1NC(=O)c1sc2nc(C)c(C(=O)Nc3ccc(C)cc3C)c(-c3ccccc3Cl)c2c1N	5.6µM*
O=C(Nc1sc2c(c1C(=O)N1CCCCC1)CCCC2)c1ccccc1Cl	-12%
Cc1cc(F)ccc1NC(=O)c1sc2nc(-c3cccs3)ccc2c1N	-6%
CC1CCN(C(=O)C2CCN(c3nc(-c4ccccc4)nc4c3CCC4)CC2)CC1	1%
CO[C@H]1C(=O)N(C(C)C)[C@H]1C1CCN(Cc2cccc(C#N)c2)CC1	10µM*
COCCNC(=O)[C@H]1C[C@H](Oc2ccccc2)CN1C(=O)NC1CCCCC1	-17%
O=C(NC1CC1)c1ccc(Cn2c(SCc3ccccc3F)nc3cccnc32)cc1	-4%
COc1ccc(C(=O)N2CCC(n3cc(-c4nc(C(C)C)no4)nn3)C2)cc1 (configuration not stated)	i
CCCCN(CC)C(=O)CN1C(=O)NC(c2ccccc2)C2=C1COC2=O (configuration not stated)	-6%
C#CCNC(=O)[C@H]1O[C@H](CCN2CCN(Cc3ccccc3)CC2)CC[C@@H]1O	i
CC(=O)c1ccc(NC(=O)N2C[C@@H]3C[C@H](C2)c2ccc(NS(=O)(=O)Cc4ccccc4)c(=O)n2C3)cc1	10%
COc1cccc(CN2CCC3(Cc4ccccc4NC3=O)C2)c1 (configuration not stated)	-4%[44.1 µM]
